# Legend:
# Test in all cases: DAPPL (digital affinity profiling via proximity ligation, sequencing); 10 mM Tris-HCl pH 7.5, 50 mM NaCl, 1 mM DTT, 4% glycerol, room temperature, 30 min; GST-TFs on glutathione beads, 16-mer random dsDNA library, 0.1% formaldehyde crosslink after washing; high values mean tight binding
# Details in all cases: protein: recombinant; tags: N-terminal GST; dsDNA, one strand shown
# FLI1 = target: T1, FLI1 (Homo sapiens, UniProt Q01543 1-452)
# T1 sequence: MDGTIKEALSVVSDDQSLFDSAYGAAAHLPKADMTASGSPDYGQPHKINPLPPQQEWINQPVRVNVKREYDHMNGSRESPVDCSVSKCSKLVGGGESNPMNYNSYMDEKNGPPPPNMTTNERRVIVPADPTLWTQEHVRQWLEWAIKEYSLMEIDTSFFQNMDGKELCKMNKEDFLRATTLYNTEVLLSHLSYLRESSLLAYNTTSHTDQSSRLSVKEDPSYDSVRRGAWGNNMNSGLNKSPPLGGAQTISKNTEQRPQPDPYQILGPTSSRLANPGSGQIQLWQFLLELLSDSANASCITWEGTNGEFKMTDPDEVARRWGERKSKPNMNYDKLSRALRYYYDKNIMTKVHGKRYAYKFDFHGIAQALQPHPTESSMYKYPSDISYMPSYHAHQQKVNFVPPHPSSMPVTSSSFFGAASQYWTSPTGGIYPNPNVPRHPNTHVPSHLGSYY
# Summary of the method: (§1)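 Human transcription factors carrying a GST fusion were produced in yeast, bound to glutathione beads, tagged with DNA barcodes and pooled together with a tag-only sample. Each pool was held with 200 nmole of a random double-stranded 16-mer DNA library in Tris/NaCl/DTT/glycerol buffer for 30 min at room temperature, then washed, crosslinked in 0.1% formaldehyde, proximity-ligated with BsaI/T4 ligase (1 h, 37 °C), PCR-amplified and sequenced on an Illumina NextSeq500. Binding signal is the read frequency of each hexamer for a given factor divided by its frequency in the tag-only sample.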
# GABPA = target: T2, GABPA (Homo sapiens, UniProt Q06546 1-454)
# T2 sequence: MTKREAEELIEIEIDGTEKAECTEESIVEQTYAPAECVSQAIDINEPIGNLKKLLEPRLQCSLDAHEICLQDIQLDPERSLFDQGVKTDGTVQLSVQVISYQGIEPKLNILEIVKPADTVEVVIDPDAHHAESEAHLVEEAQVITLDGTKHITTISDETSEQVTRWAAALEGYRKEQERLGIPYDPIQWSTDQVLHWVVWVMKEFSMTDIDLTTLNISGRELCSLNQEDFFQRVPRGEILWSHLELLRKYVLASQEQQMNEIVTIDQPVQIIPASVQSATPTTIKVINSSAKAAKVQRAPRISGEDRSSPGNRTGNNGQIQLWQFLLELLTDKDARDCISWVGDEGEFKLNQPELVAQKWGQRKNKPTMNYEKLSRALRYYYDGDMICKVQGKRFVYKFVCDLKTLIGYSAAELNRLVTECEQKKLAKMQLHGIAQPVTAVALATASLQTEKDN
# Summary of the method: as §1
# ERG = target: T3, ERG (Homo sapiens, UniProt P11308 1-479)
# T3 sequence: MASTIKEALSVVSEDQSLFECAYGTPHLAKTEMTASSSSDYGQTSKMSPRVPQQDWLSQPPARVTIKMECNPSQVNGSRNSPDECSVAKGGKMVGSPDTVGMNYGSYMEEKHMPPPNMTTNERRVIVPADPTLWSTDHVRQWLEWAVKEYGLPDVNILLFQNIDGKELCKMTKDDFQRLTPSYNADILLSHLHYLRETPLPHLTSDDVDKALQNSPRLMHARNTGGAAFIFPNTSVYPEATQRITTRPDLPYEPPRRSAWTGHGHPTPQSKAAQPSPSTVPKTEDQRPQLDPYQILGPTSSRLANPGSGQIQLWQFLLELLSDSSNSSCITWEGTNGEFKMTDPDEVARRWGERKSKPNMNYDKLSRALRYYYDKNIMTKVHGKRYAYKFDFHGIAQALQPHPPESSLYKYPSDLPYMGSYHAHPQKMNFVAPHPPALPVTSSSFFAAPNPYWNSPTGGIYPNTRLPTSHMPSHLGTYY
# Summary of the method: as §1
# ELF1 = ELF1 (Homo sapiens, UniProt P32519 1-619)
# Summary of the method: as §1
# EHF = target: T4, EHF (Homo sapiens, UniProt Q9NZC4 1-300)
# T4 sequence: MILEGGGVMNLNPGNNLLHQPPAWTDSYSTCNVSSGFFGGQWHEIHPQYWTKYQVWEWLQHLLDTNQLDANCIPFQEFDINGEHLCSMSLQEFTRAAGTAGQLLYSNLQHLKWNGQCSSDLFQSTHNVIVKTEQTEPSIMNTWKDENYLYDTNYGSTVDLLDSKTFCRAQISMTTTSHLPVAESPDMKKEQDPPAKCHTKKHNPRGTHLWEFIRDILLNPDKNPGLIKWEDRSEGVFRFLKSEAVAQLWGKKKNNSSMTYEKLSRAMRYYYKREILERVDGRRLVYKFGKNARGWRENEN
# Summary of the method: as §1
# SPIB = SPIB (Homo sapiens, UniProt Q01892 1-262)
# Summary of the method: as §1
# ELK3 = target: T5, ELK3 (Homo sapiens, UniProt P41970 1-407)
# T5 sequence: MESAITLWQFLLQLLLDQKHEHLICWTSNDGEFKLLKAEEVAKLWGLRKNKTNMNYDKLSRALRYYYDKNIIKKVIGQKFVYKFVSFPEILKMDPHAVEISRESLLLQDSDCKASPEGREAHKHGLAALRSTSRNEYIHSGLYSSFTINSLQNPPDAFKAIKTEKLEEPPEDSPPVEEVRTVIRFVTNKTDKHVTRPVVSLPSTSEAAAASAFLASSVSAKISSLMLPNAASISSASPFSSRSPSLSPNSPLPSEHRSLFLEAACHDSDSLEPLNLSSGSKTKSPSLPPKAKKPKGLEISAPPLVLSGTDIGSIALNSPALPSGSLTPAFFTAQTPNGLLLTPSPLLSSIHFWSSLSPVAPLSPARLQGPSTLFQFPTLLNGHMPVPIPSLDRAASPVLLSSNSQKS
# Summary of the method: as §1
# ETV5 = ETV5 (Homo sapiens, UniProt P41161 1-510)
# Summary of the method: as §1
# SPIC = target: T6, SPIC (Homo sapiens, UniProt Q8N5J4 1-248)
# T6 sequence: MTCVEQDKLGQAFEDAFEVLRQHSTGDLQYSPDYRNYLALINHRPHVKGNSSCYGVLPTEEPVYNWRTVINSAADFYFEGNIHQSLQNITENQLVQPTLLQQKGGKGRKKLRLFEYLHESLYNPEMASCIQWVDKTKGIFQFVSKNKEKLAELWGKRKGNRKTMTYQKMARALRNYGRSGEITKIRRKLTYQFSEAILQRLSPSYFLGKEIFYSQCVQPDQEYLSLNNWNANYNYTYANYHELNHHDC
# Summary of the method: as §1
# ELF4 = ELF4 (Homo sapiens, UniProt Q99607 1-663)
# Summary of the method: as §1
# ETV1 = ETV1 (Homo sapiens, UniProt P50549 1-477)
# Summary of the method: as §1
# ERF = target: T7, ERF (Homo sapiens, UniProt P50548 1-548)
# T7 sequence: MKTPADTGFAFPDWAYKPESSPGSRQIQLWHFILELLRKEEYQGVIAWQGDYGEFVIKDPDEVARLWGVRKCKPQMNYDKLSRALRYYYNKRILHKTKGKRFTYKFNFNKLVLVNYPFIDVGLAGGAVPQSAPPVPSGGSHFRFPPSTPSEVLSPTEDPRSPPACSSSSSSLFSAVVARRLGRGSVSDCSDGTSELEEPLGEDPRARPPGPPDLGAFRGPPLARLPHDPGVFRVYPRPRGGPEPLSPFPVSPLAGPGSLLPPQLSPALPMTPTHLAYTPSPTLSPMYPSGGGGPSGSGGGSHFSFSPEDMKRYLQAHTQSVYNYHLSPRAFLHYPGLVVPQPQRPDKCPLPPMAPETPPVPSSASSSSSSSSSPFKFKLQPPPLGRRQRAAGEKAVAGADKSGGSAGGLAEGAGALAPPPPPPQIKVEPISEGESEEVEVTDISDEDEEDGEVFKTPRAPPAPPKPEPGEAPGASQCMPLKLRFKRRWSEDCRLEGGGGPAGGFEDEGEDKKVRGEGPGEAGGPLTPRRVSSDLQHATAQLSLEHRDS
# Summary of the method: as §1
# ETV3L = target: T8, ETV3L (Homo sapiens, UniProt Q6ZN32 1-361)
# T8 sequence: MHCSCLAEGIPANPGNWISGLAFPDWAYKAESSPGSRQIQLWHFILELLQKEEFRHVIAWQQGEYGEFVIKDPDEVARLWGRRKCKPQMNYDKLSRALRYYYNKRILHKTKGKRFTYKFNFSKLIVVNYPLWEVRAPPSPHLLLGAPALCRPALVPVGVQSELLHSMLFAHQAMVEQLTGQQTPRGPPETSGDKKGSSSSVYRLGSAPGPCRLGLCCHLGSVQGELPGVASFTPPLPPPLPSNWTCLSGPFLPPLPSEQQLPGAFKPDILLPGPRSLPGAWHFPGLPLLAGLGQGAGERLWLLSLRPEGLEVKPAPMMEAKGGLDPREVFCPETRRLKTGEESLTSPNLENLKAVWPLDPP
# Summary of the method: as §1
# ETS2 = target: T9, ETS2 (Homo sapiens, UniProt P15036 1-469)
# T9 sequence: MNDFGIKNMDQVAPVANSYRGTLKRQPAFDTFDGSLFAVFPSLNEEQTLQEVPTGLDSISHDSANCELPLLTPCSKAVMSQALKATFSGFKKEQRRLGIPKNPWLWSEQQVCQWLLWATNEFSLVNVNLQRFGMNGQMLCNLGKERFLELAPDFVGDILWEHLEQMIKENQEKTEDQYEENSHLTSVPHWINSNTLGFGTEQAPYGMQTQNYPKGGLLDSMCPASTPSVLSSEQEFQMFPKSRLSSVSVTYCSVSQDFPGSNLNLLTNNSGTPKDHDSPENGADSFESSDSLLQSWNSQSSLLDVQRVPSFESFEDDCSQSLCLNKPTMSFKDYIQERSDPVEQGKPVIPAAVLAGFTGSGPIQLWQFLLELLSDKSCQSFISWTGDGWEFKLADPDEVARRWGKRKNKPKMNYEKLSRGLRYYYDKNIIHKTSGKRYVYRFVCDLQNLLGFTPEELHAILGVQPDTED
# Summary of the method: as §1
# ETV3 = target: T10, ETV3 (Homo sapiens, UniProt P41162-2 1-143)
# T10 sequence: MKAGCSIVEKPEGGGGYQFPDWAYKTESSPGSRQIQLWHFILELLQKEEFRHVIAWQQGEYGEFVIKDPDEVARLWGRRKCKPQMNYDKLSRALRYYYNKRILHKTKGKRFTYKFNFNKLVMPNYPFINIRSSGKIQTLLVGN
# Summary of the method: as §1
# Chain of ETV5 (P41161 whole entry): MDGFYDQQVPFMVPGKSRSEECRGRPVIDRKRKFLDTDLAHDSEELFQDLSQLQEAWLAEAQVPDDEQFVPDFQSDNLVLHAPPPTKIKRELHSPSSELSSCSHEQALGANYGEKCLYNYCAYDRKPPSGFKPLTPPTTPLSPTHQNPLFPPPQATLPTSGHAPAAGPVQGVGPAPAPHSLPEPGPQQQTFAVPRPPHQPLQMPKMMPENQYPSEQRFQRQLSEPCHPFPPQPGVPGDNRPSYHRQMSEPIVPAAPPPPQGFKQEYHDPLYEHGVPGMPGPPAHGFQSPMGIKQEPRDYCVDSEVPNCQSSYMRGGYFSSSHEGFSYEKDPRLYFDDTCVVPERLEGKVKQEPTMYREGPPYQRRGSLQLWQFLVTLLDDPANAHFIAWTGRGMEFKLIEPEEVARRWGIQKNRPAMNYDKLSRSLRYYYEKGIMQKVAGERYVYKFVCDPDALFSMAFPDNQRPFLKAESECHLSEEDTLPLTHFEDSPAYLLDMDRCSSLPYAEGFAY
# Chain of ELF4 (Q99607 whole entry): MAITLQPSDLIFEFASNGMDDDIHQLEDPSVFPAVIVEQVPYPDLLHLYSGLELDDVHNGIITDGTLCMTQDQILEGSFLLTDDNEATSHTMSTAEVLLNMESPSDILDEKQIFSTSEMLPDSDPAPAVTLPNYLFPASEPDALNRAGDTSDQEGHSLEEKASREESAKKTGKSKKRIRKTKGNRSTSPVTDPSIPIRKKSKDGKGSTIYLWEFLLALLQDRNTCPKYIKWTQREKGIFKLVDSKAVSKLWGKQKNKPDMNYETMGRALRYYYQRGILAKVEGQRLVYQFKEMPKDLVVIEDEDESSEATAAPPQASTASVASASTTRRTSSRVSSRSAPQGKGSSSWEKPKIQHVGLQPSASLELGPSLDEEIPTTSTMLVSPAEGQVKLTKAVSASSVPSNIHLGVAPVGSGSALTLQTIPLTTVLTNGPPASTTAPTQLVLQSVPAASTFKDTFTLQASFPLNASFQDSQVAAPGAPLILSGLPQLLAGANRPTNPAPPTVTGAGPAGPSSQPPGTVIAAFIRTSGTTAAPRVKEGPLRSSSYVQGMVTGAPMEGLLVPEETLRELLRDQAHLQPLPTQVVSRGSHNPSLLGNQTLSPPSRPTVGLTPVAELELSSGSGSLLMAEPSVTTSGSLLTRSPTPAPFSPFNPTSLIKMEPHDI
# Chain of ETV1 (P50549 whole entry): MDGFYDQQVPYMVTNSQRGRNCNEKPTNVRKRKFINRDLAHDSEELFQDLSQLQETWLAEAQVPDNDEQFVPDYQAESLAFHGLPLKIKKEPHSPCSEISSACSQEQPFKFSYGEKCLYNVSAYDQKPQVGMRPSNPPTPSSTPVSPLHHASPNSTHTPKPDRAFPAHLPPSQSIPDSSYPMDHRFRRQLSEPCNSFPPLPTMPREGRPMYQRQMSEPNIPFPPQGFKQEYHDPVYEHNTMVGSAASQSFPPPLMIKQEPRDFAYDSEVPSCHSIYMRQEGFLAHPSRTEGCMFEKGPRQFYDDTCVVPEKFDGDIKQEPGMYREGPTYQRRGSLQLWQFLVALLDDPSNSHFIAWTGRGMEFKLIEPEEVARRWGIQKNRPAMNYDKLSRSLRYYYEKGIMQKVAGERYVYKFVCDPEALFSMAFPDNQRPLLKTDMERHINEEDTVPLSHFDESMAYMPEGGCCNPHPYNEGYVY
# Chain of ELF1 (P32519 whole entry): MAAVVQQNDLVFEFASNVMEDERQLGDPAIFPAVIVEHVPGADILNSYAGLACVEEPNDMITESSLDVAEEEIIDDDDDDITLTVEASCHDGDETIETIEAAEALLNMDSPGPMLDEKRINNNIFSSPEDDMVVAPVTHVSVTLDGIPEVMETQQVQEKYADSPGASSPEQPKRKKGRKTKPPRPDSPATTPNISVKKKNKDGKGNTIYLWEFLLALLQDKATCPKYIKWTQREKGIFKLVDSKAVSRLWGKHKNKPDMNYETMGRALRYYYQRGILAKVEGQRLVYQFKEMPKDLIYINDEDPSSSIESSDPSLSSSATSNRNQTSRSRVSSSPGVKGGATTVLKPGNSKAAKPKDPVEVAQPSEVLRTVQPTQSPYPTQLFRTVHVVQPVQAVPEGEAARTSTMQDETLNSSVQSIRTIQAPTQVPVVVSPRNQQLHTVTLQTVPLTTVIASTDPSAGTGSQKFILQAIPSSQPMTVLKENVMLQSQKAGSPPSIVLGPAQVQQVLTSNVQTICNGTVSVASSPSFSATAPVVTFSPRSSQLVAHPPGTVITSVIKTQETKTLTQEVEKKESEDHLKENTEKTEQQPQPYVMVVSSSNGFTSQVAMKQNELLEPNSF
# Chain of SPIB (Q01892 whole entry): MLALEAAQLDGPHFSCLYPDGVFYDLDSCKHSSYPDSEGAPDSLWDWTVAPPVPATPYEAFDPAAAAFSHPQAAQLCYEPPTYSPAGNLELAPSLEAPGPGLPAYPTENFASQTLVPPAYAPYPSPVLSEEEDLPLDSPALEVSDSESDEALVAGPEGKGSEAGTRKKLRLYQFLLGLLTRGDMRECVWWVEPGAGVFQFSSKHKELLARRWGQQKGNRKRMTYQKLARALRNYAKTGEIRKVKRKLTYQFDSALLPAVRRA
sequence,measurement,setting,value
TCGCTG,binding signal,FLI1,"1.02 fold enrichment (6-mer frequency, TF over GST control)"
same,binding signal,GABPA,"1.01 fold enrichment (6-mer frequency, TF over GST control)"
same,binding signal,ERG,"1.02 fold enrichment (6-mer frequency, TF over GST control)"
same,binding signal,ELF1,"1.05 fold enrichment (6-mer frequency, TF over GST control)"
same,binding signal,EHF,"1.1 fold enrichment (6-mer frequency, TF over GST control)"
same,binding signal,SPIB,"1.22 fold enrichment (6-mer frequency, TF over GST control)"
same,binding signal,ELK3,"1.23 fold enrichment (6-mer frequency, TF over GST control)"
same,binding signal,ETV5,"1.11 fold enrichment (6-mer frequency, TF over GST control)"
same,binding signal,SPIC,"1.19 fold enrichment (6-mer frequency, TF over GST control)"
same,binding signal,ELF4,"1.05 fold enrichment (6-mer frequency, TF over GST control)"
same,binding signal,ETV1,"1.15 fold enrichment (6-mer frequency, TF over GST control)"
same,binding signal,ERF,"1.16 fold enrichment (6-mer frequency, TF over GST control)"
same,binding signal,ETV3L,"1.05 fold enrichment (6-mer frequency, TF over GST control)"
same,binding signal,ETS2,"1.12 fold enrichment (6-mer frequency, TF over GST control)"
same,binding signal,ETV3,"1.13 fold enrichment (6-mer frequency, TF over GST control)"

# Source: publication PMC7862700, “An all-to-all approach to the identification of sequence-specific readers for epigenetic DNA modifications on cytosine”
